Only some compounds are listed: those with a hit (about 4.5% of all), similar ones and a draw of the others.
697 NFkB inh = inhibitors of PMA/ionomycin-induced NF-kB reporter, 697 cells, primary screen, B-cell NF-kB inhibitor project, cell-based, luminescence, uHTS; 697 B-cell NF-kB luciferase reporter, 16 h; inhibition, % at 4 µM; actives 0.33% (n = 330,000); in the data active means inhibition above about 35%
Mdm2 MdmX PPI = inhibitors of human Mdm2-MdmX association, primary screen, cell-based, luminescence, split luciferase, SaOS-2, uHTS; Protein Mdm4 (Homo sapiens) + E3 ubiquitin-protein ligase Mdm2 (Homo sapiens), …; SaOS-2 split-luciferase Mdm2/MdmX complementation; inhibition, % at 8 µM; actives 3% (n = 330,000);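 active means inhibition of at least 50% at 8 µM in the primary screen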
Beta cell apopt = inhibitors of cytokine-induced beta cell apoptosis, primary screen, luminescence. INS-1E cytokine-induced death, ATP luminescence, 48 h; percent of positive-control rescue, neutral wells zero. protection from apoptosis, % (test concentration not listed). actives 0.8% (n = 300,000);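 active means Every replicate reaches about 75%, or at least half do and their mean reaches it too, limit read from the data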;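 further: 0% = cytokine-treated negative control wells and 100% = positive control rescue; higher means more ATP so stronger rescue from cytokine killing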
Gli-Sufu antag = Gli-Sufu pathway antagonists, primary screen, luciferase luminescence, Sufu-KO-LIGHT cells, uHTS; Sufu-KO-LIGHT fibroblasts, Gli luciferase reporter luminescence; inhibition, % at 5 µM; actives 0.74% (n = 340,000); AID 588413, 2011;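 active means inhibition above about 55%, limit read from the data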;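 further: 0% = DMSO-treated cells and 100% = wells with medium but no cells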
CSC inhib = cancer stem cell viability inhibitors, primary screen, luminescence; cancer stem cell-like cells viability; inhibition, % at 7.5 µM; actives 1.1% (n = 300,000); in the data active means inhibition above about 75%; tested in HMLE shEcad cells
Jurkat NFkB inh = inhibitors of induced NF-kB luciferase reporter, primary screen, TCR NF-kB activation inhibitor project, cell-based, luminescence, uHTS; inhibition, % at 4 µM; actives 0.53% (n = 330,000); Jurkat, PMA/ionomycin-induced NF-kB luciferase reporter; in the data active means inhibition above about 50%
Mdm2 MdmX conf = Mdm2-MdmX complex disruptors, retested hits, confirmation, luminescence, single concentration. Mdm2-MdmX binding, luminescent assay. AID 489028, 2010. shares compounds with Mdm2 MdmX PPI. actives 55% (n = 10,000). inhibition, % at 8 µM; in the data active means inhibition above about 40%
FLuc counter = full-length luciferase signal inhibition, confirmation, counter-screen for Mdm2/MdmX interaction inhibitor project, cell-based, single concentration, SaOS-2. shares compounds with Mdm2 MdmX PPI. SaOS-2 full-length luciferase counterscreen, luminescence. inhibition, % at 8 µM. actives 77% (n = 6,200);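 active means mean inhibition at 8 µM reaching about 37%, which flags the compound as non-specific, limit read from the data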;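 further: p53-null SaOS-2 cells with luciferase driven by a doxycycline-inducible promoter; compound on cells about two nights before reading with doxycycline added after day one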
Numbers without * were called inactive; x = no result given.

SMILES	697 NFkB inh	Mdm2 MdmX PPI	Beta cell apopt	Gli-Sufu antag	CSC inhib	Jurkat NFkB inh	Mdm2 MdmX conf	others
CC[C@@]12C(=O)N(c3ccc(C)cc3)C(=O)N1[C@H](c1cccc(C)c1)[C@@H]1C(=O)N(Cc3ccccc3)C(=O)[C@@H]12	-28	-11	7	-8	-16	10	x
CC1CCCC(C)N1C(=O)c1cccc2c1-c1ccccc1/C2=N/O (stereo not drawn)	5	31	-7	3	-6	-1	x
O=C(OCc1ccccc1)N1CCC2CC1c1cc(NCCc3ccccc3)ccc12 (stereo not drawn)	x	x	x	-14	x	x	x
N#Cc1ccc(N)cc1OCCCN1CCCCC1	x	x	x	7	x	x	x
CCCCNC(=O)C1CCN(Cc2ccc(OCc3ccccc3)c(OC)c2)CC1	6	-18	-2	26	7	-89	x
CC(C)C[C@H]1CN=C(N(C)C)N1CC1CCCC1	11	12	-9	47	-10	-12	x
Cc1nnnn1/C(=C\c1ccccc1)C(=O)OCC(=O)Nc1cccc(S(=O)(=O)N(C)C)c1	-9	72*	-23	5	x	7	39	FLuc counter=34
Cc1nc(Nc2cccc(C(F)(F)F)c2)nc2c1C(=O)CC(C)C2 (stereo not drawn)	-6	54*	8	9	-4	-7	12
COc1ccc(/C=N/N=C2/NC(=O)C(c3ccccc3)(c3ccccc3)S2)cc1	14	61*	5	5	15	-6	20
Cc1cccn2c(=O)c3cc(C(=O)NCCc4ccccc4)c(=N)n(CC4CCCO4)c3nc12 (stereo not drawn)	-26	72*	6	25	-4	37	37
O=C(NC(Cc1ccc(O)cc1)C(=O)O)c1ccc2c(c1)OCO2 (stereo not drawn)	2	1	-4	3	-17	-7	x
O=C1c2ccccc2C(=O)c2c(Nc3ccc(CCO)cc3)ccc(O)c21	-1	72*	22	9	88*	-1	35	FLuc counter=33
COc1ccc(OC)c(Cc2nnc(CCC(=O)NCc3ccsc3)o2)c1	-11	-9	-3	-8	-15	-11	x
O=C(CCS(=O)(=O)c1ccccc1)Nc1nc(-c2cccs2)cs1	-18	97*	-12	-3	27	-13	47*	FLuc counter=51*
CC(Oc1ccc(F)cc1)C(=O)Nc1ccc2ccccc2c1 (stereo not drawn)	-91	53*	6	-4	42	-35	35
COc1ccc(CN2CCN(C(=O)c3cc(-c4cccnc4)nc4ccc(Cl)cc34)CC2)c(OC)c1OC	14	51*	7	18	13	6	49*	FLuc counter=73*
CCOC(=O)c1ccc(Nc2sc(C(=O)c3cccc([N+](=O)[O-])c3)c(N)c2C#N)cc1	-27	75*	33	4	60	14	74*	FLuc counter=44*
COc1ccc(/C(N)=N/OC(=O)c2ccc(OC)c([N+](=O)[O-])c2)cc1OC	14	71*	9	0	-2	-12	31
COc1cc(NC(=O)c2ccc(F)cc2)ccc1NC(=O)c1cc2ccccc2o1	-13	19	x	-2	-10	10	x
O=S(c1ccc2ccccc2c1)c1cnns1 (stereo not drawn)	-106	57*	-24	-25	40	36	28
CC(=O)c1c(C)[nH]c(C(=O)Nc2cccc(S(=O)(=O)N3CCCC3)c2)c1C	30	70*	-9	6	-25	1	20
Cc1ccccc1COc1cccc(/C=N/NC(=O)c2nnn(-c3nonc3N)c2C)c1	-35	51*	10	-2	-1	8	40	FLuc counter=87*
O=C(Nc1ccc([N+](=O)[O-])cc1)C(Cc1ccccc1)N1C(=O)c2cccc3cccc(c23)C1=O (stereo not drawn)	8	63*	x	8	26	-14	35
CC(C)(C)N(Cc1ccc2c(c1)OCO2)C(=O)/C=C\S(=O)c1ccccc1 (stereo not drawn)	x	x	x	3	x	x	x
CCC(C)[C@H]1CN=C(N)N1CCc1cc(C(F)(F)F)cc(C(F)(F)F)c1 (stereo partly drawn)	-8	60*	5	37	14	-18	29
SMILES	697 NFkB inh	Mdm2 MdmX PPI	Beta cell apopt	Gli-Sufu antag	CSC inhib	Jurkat NFkB inh	Mdm2 MdmX conf	others
C/C(=N\NC(=O)COc1cccc(C)c1)c1ccc2ccccc2c1O	1	52*	-2	48	-7	9	61*	FLuc counter=34
O=C(c1cc([N+](=O)[O-])ccc1N1CCOCC1)N1CCN(S(=O)(=O)c2ccc(F)cc2)CC1	5	17	x	5	-12	10	x
CCN(CC)c1ccc(NC(=O)COC(=O)/C=C/c2nc3ccccc3s2)cc1	9	-7	-2	-7	-12	-2	x
CCN1C(=NCC(C)C)N[C@@H](c2cccc(C(F)(F)F)c2)C(C(=O)OC)=C1C	-7	57*	8	26	6	4	33	FLuc counter=60*
Cc1ccc(C(=O)NCCNC(=O)c2ccccn2)cc1	0	-4	-2	-9	-15	4	x
Cc1cccn2c(=O)c3cc(C(=O)NC4CCS(=O)(=O)C4)n(Cc4ccccc4)c3nc12 (stereo not drawn)	14	30	4	8	-10	-9	x
CCOC(=O)c1sc(NC(=S)NC(=O)c2ccccc2)c(C(=O)OCC)c1C	-45	85*	19	18	-6	4	26
Cc1ccc(S(=O)(=O)N2CCC(C(=O)NNC(=O)c3ccccc3O)CC2)cc1C	2	53*	-1	-6	-4	-15	50*	FLuc counter=46*
COc1ccc(-c2sc3ccc(OC)cc3c2C#Cc2cncn2C)cc1	-39	54*	-7	-1	x	-25	19
COc1cccc(CN(C)CCCn2cnc(C(=O)Nc3ccc(C)c(C)c3)n2)c1	x	x	x	10	x	x	x
COc1ccc(CCN2CC(C(=O)NCCc3cnn(C)c3)CCC2=O)cc1 (stereo not drawn)	-9	12	-2	29	-3	-4	x
CN(Cc1ccco1)c1ncnc2ccc(-c3ccc4c(ccn4C)c3)cc12	-27	51*	20	19	84*	44	53*	FLuc counter=66*
c1ccc(CCNc2nc(-c3ccccn3)nc3ccccc23)cc1	-38	93*	96*	7	43	7	89*	FLuc counter=23
C[C@@H]1CN([C@H](C)CO)C(=O)c2cc(NC(=O)Nc3ccc(C(F)(F)F)cc3)ccc2O[C@H]1CN(C)Cc1ccc(Cl)c(Cl)c1	9	98*	x	20	x	5	47*	FLuc counter=20
COc1c(Br)cc([N+](=O)[O-])c(OC)c1C(=O)NC(=O)Nc1c(Cl)cccc1Cl	18	9	x	4	-10	11	x

Source: PubChem (several laboratories)
